Test results published in PubChem BioAssay (NCI).
Where “and” joins values, the source holds several entries; their conditions need not be identical. Identical values can stand only once. Compounds without any hit were thinned out: in the full panel of roughly 83,000, 20% have a hit.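 Note: values are percent growth. 100 is the growth of untreated cells, values between 100 and 0 indicate rising inhibition; between -100 and 0 indicates cell death.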 More than one record can exist for a structure, and the calls need not agree. Calls of active or inactive are those of the source. The calls were made as follows: active = growth percent below 10; inactive = the rest.

Legend:
Experiment in all cases: NCI-60 one-dose screen, 48 h (100 = growth as untreated, 0 = no growth, -100 = all killed)
Conditions in all cases: 10 µM unless noted
SR leukemia = test system: SR leukemia
RPMI-8226 leukemia = test system: RPMI-8226 leukemia
OVCAR-8 ovarian = test system: OVCAR-8 ovarian
OVCAR-5 ovarian = test system: OVCAR-5 ovarian
OVCAR-4 ovarian = test system: OVCAR-4 ovarian
SK-OV-3 ovarian = test system: SK-OV-3 ovarian
IGROV1 ovarian = test system: IGROV1 ovarian
OVCAR-3 ovarian = test system: OVCAR-3 ovarian
HS 578T breast = test system: HS 578T breast
NCI/ADR-RES ovarian = test system: NCI/ADR-RES ovarian

SMILES | growth (SR leukemia) | growth (RPMI-8226 leukemia) | growth (OVCAR-8 ovarian) | growth (OVCAR-5 ovarian) | growth (OVCAR-4 ovarian) | growth (SK-OV-3 ovarian) | growth (IGROV1 ovarian) | growth (OVCAR-3 ovarian) | growth (HS 578T breast) | growth (NCI/ADR-RES ovarian)
CC[N+](CC)(CC(=O)Nc1c(C)cccc1C)Cc1ccccc1 | 92.4% (inactive) | 74% (inactive) and 113% (inactive) | 95.2% (inactive) and 105% (inactive) | 119% (inactive) and 99.1% (inactive) | 80.4% (inactive) and 105% (inactive) | 102% (inactive) and 107% (inactive) | 85.4% (inactive) and 94.5% (inactive) | 104% (inactive) and 109% (inactive) | 109% (inactive) | 90.3% (inactive) and 102% (inactive)
c1ccc(N(c2ccccc2)c2ccccc2)cc1 | 79.3% (inactive) | 100% (inactive) | 97.5% (inactive) | 104% (inactive) | 114% (inactive) |  | 104% (inactive) | 112% (inactive) | 110% (inactive) | 105% (inactive)
COc1cc(C(=O)N/N=C/c2ccc(N(C)C)cc2)cc(OC)c1OC | 6.85% (active) | 19.6% (inactive) | 21.2% (inactive) | 44.5% (inactive) | 61.7% (inactive) | 10.9% (inactive) |  | -11.7% (active) | 46.4% (inactive) | -40.1% (active)
O=C1c2c(O)cc(O)cc2OC(c2ccc(O)c(O)c2)C1O (stereo not given) | 101% (inactive) | 99.5% (inactive) | 99.1% (inactive) |  | 113% (inactive) | 109% (inactive) | 126% (inactive) | 123% (inactive) | 109% (inactive) | 
CCC(=O)C(CC)c1cccc(OC)c1 (stereo not given) | 96.7% (inactive) | 101% (inactive) | 105% (inactive) | 115% (inactive) | 105% (inactive) | 121% (inactive) | 107% (inactive) | 117% (inactive) | 106% (inactive) | 101% (inactive)
CNC(=O)c1cccnc1 | 87.4% (inactive) | 112% (inactive) | 100% (inactive) | 110% (inactive) | 108% (inactive) |  | 111% (inactive) | 116% (inactive) | 107% (inactive) | 97% (inactive)
C[N+](C)(C)CN1C(=O)c2ccccc2C1=O | 83.8% (inactive) | 106% (inactive) | 97.4% (inactive) | 105% (inactive) | 101% (inactive) | 98.1% (inactive) |  | 109% (inactive) | 103% (inactive) | 
O=[N+]([O-])c1ccc(/C=N\NC(=S)Nc2ccc(F)cc2)cc1 | 99.7% (inactive) | 100% (inactive) and 85.2% (inactive) | 94.1% (inactive) and 95.3% (inactive) | 115% (inactive) and 94.7% (inactive) | 92.6% (inactive) | 98.5% (inactive) and 91.7% (inactive) | 96.8% (inactive) and 99.1% (inactive) | 129% (inactive) and 109% (inactive) | 93.4% (inactive) | 100% (inactive) and 89.8% (inactive)
O=[N+]([O-])c1ccccc1N(S(=O)(=O)c1ccccc1)S(=O)(=O)c1ccccc1 | 85.8% (inactive) and 101% (inactive) | 85.4% (inactive) and 90.4% (inactive) | 98.2% (inactive) and 95.6% (inactive) | 105% (inactive) and 101% (inactive) | 115% (inactive) | 109% (inactive) and 111% (inactive) | 99.2% (inactive) and 96.7% (inactive) | 107% (inactive) and 93.5% (inactive) | 113% (inactive) | 98.9% (inactive) and 86.3% (inactive)
CNc1cc(-c2cccc(OC(F)(F)F)c2)nc2ccc(N3CCCC3)cc12 | -33.9% (active) and -44.7% (active) and -14.6% (active) | -51.4% (active) and -43.5% (active) and -37.5% (active) | 34.7% (inactive) and -26.3% (active) and -2.97% (active) | 55.7% (inactive) and 12.4% (inactive) and 50% (inactive) | 53.1% (inactive) and -27.1% (active) and 22% (inactive) | 93.5% (inactive) and 55.3% (inactive) and 92.4% (inactive) | 35.5% (inactive) and -14.9% (active) and 53.2% (inactive) | 85.7% (inactive) and -90.8% (active) and 84.8% (inactive) | 88.4% (inactive) and 47.5% (inactive) and 75.7% (inactive) | 59% (inactive) and 20.9% (inactive) and 21.3% (inactive)
CCN(CC)CCCC(CNc1ccnc2cc(Cl)ccc12)c1ccc(Cl)cc1 (stereo not given) | -42.9% (active) and -57.7% (active) | -7.53% (active) and -24.9% (active) | 7.69% (active) and 8.6% (active) | 17.5% (inactive) and 62.9% (inactive) | -34.9% (active) and 14.3% (inactive) | 28% (inactive) and 99.4% (inactive) | -9.56% (active) and 20.2% (inactive) | 43% (inactive) and 19.9% (inactive) | 21.6% (inactive) | 19.5% (inactive) and 15.9% (inactive)
CC(C(=O)O)n1cc(C#N)c(=O)[nH]c1=O (stereo not given) | 93.5% (inactive) and 99.9% (inactive) | 106% (inactive) and 104% (inactive) | 103% (inactive) and 113% (inactive) |  | 108% (inactive) and 110% (inactive) | 102% (inactive) and 98.6% (inactive) | 101% (inactive) and 109% (inactive) | 116% (inactive) and 101% (inactive) | 114% (inactive) and 113% (inactive) | 
Cc1cc(-c2ccc(NS(=O)(=O)c3ccccc3)c(C)c2)ccc1NS(=O)(=O)c1ccccc1 | 49.2% (inactive) and 59.7% (inactive) | 53.7% (inactive) and 66.1% (inactive) | 85.4% (inactive) and 95.8% (inactive) | 126% (inactive) and 111% (inactive) | 66.2% (inactive) and 99% (inactive) | 102% (inactive) and 126% (inactive) | 69.3% (inactive) and 117% (inactive) | 90.1% (inactive) and 107% (inactive) | 83.4% (inactive) and 92.6% (inactive) | 86.1% (inactive) and 87.3% (inactive)
COc1cc2nc(N3CCC[C@@H](NC(=O)C4COc5ccccc5O4)C3)nc(N)c2cc1OC (stereo not given in full) | 88.3% (inactive) and 91.2% (inactive) | 95.2% (inactive) and 91.4% (inactive) | 100% (inactive) and 94.3% (inactive) | 102% (inactive) and 97.1% (inactive) | 101% (inactive) and 95.4% (inactive) | 105% (inactive) and 106% (inactive) | 105% (inactive) and 108% (inactive) | 105% (inactive) and 106% (inactive) | 110% (inactive) and 109% (inactive) | 109% (inactive) and 106% (inactive)
O=C(N/N=C/c1cccc2ccccc12)C1CC1 | 93.6% (inactive) | 85.6% (inactive) and 97.8% (inactive) | 101% (inactive) and 98.5% (inactive) |  | 101% (inactive) | 108% (inactive) and 117% (inactive) | 118% (inactive) and 107% (inactive) | 113% (inactive) and 112% (inactive) | 109% (inactive) and 98.6% (inactive) | 
Cc1ccc(NCSc2ccc(Cl)cc2)cc1 | 62.5% (inactive) and 67.7% (inactive) | 20.8% (inactive) | 97.3% (inactive) and 93.2% (inactive) | 106% (inactive) |  | 96.2% (inactive) and 97% (inactive) | 103% (inactive) and 80.7% (inactive) | 71.6% (inactive) and 78.9% (inactive) | 93.7% (inactive) and 102% (inactive) | 88% (inactive) and 95.8% (inactive)
Cn1c(=O)n(-c2ccc(C(C)(C)C#N)cc2)c2c3cc(-c4cnc5ccccc5c4)ccc3ncc21 | 2.04% (active) and -5.13% (active) | 8.42% (active) | 1.15% (active) and -10.2% (active) |  | -5.93% (active) and 0.981% (active) | -28.9% (active) and -13% (active) | -12.3% (active) and -27.9% (active) | 13.7% (inactive) and -10.6% (active) |  | 1.89% (active) and -0.868% (active)
Nc1cc(-c2cccc(OC(F)(F)F)c2)nc2ccc(N3CCCC3)cc12 | -22.2% (active) and -23.6% (active) and -23.8% (active) | 4.74% (active) and 17.6% (inactive) and 10.6% (inactive) | 11.4% (inactive) and 13.7% (inactive) and 7.39% (active) |  | 52.5% (inactive) and 55.2% (inactive) and 56.6% (inactive) | 36% (inactive) and 5.93% (active) | 23.7% (inactive) and 25.6% (inactive) and 24.4% (inactive) | 4.65% (active) and 2.53% (active) and -33% (active) | -0.422% (active) and 13.7% (inactive) and 27.5% (inactive) | 5.44% (active) and 3.14% (active) and 11.7% (inactive)
